Assay [1] relates to Plasmodium falciparum Sir2 (PF13_0152, Sir2A). Nature of the assay: Plasmodium falciparum Sir2A binding compounds – biochemical, small-molecule microarray, 635 nm fluorescence, primary screen (AID 1098).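 Note: score merges spot fluorescence intensity with its signal-to-noise ratio.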 The following applies: fluorescence 635 nm, higher = more signal.
Assay [2] in a line: probe aDKK1 binding to arrayed compounds – biochemical, biotinylated probe, 635/667 nm fluorescence, primary screen (AID 1099).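 Note: score merges 667nm spot fluorescence with signal to noise across triplicate slides; reference of the scale not given here.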 The following applies: small-molecule microarray, higher = more signal.
Assay [3] is described as follows: probe aCHRDL2 binding to arrayed compounds – biochemical, biotinylated probe, 635/667 nm fluorescence, primary screen (AID 1100). The following applies: small-molecule microarray, higher = more signal.
The nature of assay [4]: change in splice reporter luminescence, either direction, cell-based, HEK293, spliceosome inhibition project, primary screen (AID 1101).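 Note: HEK293 cells carrying a splicing-competent luciferase reporter gene; test concentration not given here.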 The following applies: HEK293 splicing luciferase reporter, 24 h, higher = more signal, called active from +8 up or from −8 down.
The target of assay [5] is Fibroblast growth factor 10 (Homo sapiens) (UniProt O15520). Briefly: compounds binding fibroblast growth factor 10 – biochemical, small-molecule microarray, 635 nm fluorescence, primary screen (AID 1102). The following applies: FGF10 binding, fluorescence 635 nm, higher = more signal.
Assay [6] concerns glycogen synthase kinase-3 (GSK3A per assay name; protocol says GSK3B). Nature of the assay: compounds binding glycogen synthase kinase-3 – biochemical, small-molecule microarray, 635 nm fluorescence, GSK3A, primary screen (AID 1103). Note: the record names both GSK3A and GSK3B. The following applies: fluorescence 635 nm, higher = more signal.
Assay [7] addresses Epidermal growth factor receptor (Homo sapiens) (UniProt P00533). Nature of the assay: compounds binding epidermal growth factor receptor – biochemical, small-molecule microarray, 635 nm fluorescence, primary screen (AID 1104).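 Note: score merges 667 nm emission intensity with spot signal to noise over triplicate slides.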 The following applies: EGFR binding, higher = more signal.
Assay [8] concerns the target Follistatin-related protein 3 (Homo sapiens) (UniProt O95633). Briefly: compounds binding follistatin-related protein 3 – biochemical, small-molecule microarray, 635 nm fluorescence, primary screen (AID 1105).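 Note: score merges emission near 667 nm and signal to noise per printed spot across three slides.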 The following applies: FSTL3 binding, higher = more signal.
In assay [9] the target is Dickkopf-related protein 1 (Homo sapiens) (UniProt O94907). Nature of the assay: small molecules binding DKK1 protein – biochemical, small-molecule microarray, 635 nm fluorescence scan, primary screen (AID 1106).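 Note: score merges emission near 667 nm with signal to noise over three replicate slides.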 The following applies: higher = more signal.
For assay [10], the system named is Inhibin beta A chain (activin A). Briefly: small molecules binding activin A – biochemical, small-molecule microarray, 635 nm fluorescence scan, primary screen (AID 1107).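 Note: mouse activin A protein probed at 4.33 µg/mL on printed slides; score merges bound-protein fluorescence near 667 nm with spot signal-to-noise.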 The following applies: INHBA, higher = more signal.

Activity calls are given as the source filed them.

Sequence of Epidermal growth factor receptor (Homo sapiens) (P00533 whole entry, looked up): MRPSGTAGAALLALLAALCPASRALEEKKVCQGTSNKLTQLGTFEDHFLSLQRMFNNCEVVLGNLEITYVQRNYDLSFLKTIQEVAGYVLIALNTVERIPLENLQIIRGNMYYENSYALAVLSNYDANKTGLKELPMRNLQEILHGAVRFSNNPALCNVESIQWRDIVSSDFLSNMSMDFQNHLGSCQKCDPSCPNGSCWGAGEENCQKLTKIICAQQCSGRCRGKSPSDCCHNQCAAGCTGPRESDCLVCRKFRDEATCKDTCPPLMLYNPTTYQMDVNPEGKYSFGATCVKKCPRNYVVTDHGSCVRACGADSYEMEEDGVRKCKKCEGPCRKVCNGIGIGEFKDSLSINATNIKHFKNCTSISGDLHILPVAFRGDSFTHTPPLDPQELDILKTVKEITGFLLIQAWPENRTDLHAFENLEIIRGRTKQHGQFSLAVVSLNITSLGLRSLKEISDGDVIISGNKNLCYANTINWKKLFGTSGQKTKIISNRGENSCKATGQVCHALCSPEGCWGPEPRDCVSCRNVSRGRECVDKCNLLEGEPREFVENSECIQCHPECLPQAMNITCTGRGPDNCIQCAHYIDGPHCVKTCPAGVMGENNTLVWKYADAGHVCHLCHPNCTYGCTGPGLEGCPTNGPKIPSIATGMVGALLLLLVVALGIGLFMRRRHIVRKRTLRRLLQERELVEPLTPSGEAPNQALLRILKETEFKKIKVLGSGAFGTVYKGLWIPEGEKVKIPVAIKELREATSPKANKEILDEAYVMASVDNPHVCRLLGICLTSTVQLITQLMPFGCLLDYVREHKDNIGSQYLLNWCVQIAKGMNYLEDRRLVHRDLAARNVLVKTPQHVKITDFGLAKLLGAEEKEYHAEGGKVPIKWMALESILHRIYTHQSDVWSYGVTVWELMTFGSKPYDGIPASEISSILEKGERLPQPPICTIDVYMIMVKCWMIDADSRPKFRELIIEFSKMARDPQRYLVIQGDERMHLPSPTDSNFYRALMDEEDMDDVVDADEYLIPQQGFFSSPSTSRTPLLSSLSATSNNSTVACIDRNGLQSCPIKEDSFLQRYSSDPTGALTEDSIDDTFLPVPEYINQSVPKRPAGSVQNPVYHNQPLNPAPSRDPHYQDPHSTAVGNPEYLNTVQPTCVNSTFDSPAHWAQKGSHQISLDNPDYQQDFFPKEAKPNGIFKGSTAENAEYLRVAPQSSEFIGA
Sequence of Follistatin-related protein 3 (Homo sapiens) (O95633 whole entry, looked up): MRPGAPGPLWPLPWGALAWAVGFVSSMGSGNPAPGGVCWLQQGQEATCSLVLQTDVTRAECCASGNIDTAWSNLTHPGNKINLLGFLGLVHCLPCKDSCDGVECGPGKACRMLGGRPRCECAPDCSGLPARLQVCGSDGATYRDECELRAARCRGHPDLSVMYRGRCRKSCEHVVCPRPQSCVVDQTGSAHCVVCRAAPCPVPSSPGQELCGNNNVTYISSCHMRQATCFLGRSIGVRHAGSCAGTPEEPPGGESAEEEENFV
Sequence of Fibroblast growth factor 10 (Homo sapiens) (O15520 whole entry, looked up): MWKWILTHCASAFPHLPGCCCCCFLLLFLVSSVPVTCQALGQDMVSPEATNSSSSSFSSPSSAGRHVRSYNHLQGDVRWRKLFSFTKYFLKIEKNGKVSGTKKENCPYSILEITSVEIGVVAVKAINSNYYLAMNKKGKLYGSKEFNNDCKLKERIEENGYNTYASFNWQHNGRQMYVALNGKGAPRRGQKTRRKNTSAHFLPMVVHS
Sequence of Dickkopf-related protein 1 (Homo sapiens) (O94907 whole entry, looked up): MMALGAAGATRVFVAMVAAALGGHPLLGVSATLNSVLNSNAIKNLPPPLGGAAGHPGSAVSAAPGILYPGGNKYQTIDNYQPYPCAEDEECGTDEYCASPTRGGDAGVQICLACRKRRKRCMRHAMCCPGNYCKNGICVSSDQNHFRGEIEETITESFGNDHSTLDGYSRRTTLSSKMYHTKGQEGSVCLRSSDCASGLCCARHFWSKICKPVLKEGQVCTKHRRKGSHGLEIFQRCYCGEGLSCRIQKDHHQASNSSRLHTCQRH

In the case of `COCCOC(=O)N1C(=O)[C@@]2(c3cc(C#CCC(C(=O)OC)C(=O)OC)ccc31)[C@H](c1ccc(OCCO)cc1)N1[C@H](c3ccccc3)[C@H](c3ccccc3)OC(=O)[C@H]1[C@@H]2C(N)=O`, the composite z-score in [1] was 1.46; in [2], 0.0751; in assay [3], 0.443; in assay [5], 1.1; in [6], 1.24; in assay [7], 0.603. The composite z-score in assay [8] turned out to be 1.26; in assay [9], 0.57; in [10], 0.324. Moreover, the z-score in assay [4] was -1.6 (inactive).
For `CCCc1cc2c(n1Cc1ccc(OC)cc1)C(C)C1CN(C(=O)c3ccccc3)C(C)(C(=O)OC)C21` (stereo not given), the composite z-score in assay [1] was 0.862; in assay [2] it was 1.27; in assay [3], 1.59; in assay [5] it was 0.303; in assay [6], 0.482; in assay [7], -0.409. The composite z-score in assay [8] is 0.324; in [9], -1.71; in assay [10], 1.43. Moreover, the z-score in assay [4] is -1.94 (inactive).
On to `CC(C)(C)N1CC=CC23O[C@@H]4C=CCCOC(=O)C4[C@H]2C(=O)N(CCCO)[C@@H]3C1=O` (stereo not given in full), for which the composite z-score in [1] is -0.992; in [2], 1.43; in [3], -0.0642; in assay [5] it was -0.681; in [6], -0.764; in assay [7], -0.608. Moreover, the values for the composite z-score in assay [8], in assay [9] and in assay [10] were -0.788, -0.0177 and 1.38, respectively. In [4], the z-score is -1.1 (inactive).
On to `CCCCC(=C=CC[C@H](O)c1ccccc1OCCO)C[C@H](O)c1ccccn1`, for which the composite z-score is 1.36 in assay [1]; -0.127 in assay [2]; 0.211 in assay [3]; 0.551 in assay [5]; -0.251 in assay [6]; 0.324 in assay [7]. The composite z-score in assay [8] was 0.549; in assay [9], -0.0601; in assay [10], 1.54. The z-score in [4] is -0.471 (inactive).
Consider `N#Cc1ccc(NN2C(C(O)c3ccccc3)C=CC3C(=O)N(c4ccccc4)C(=O)C32)cc1` (stereo not given), for which the composite z-score in assay [1] is 1.3; in assay [2], 0.313; in assay [3], 0.557; in assay [5], 0.968; in [6] it was -0.353; in assay [7], -0.0382. Besides, the composite z-score in [8] was 0.441; in assay [9] it was -0.257; in [10] it was 0.658. The z-score in assay [4] was 1.3 (inactive).
`C[C@H]1NC(=O)C([C@@H](C)OCc2ccccc2)NC(=O)[C@@]23C(=O)N[C@@H](Cc4ccccc4)C2[C@H](C)[C@@]2(C)O[C@H]2C3/C=C/CC/C=C/CNC1=O` (stereo not given in full): the composite z-score in assay [1] was -0.0404; in [2] it was 0.0094; in assay [3] it was -0.298; in assay [5] it was 0.365; in assay [6] it was -0.248; in assay [7], 0.279. Further, the composite z-score turned out to be 0.575 in assay [8], 0.506 in assay [9] and 1.42 in assay [10]. For the same molecule, in [4], the z-score is -1.39 (inactive).
Turning to `O=C1O[C@H](c2ccccc2)[C@H](c2ccccc2)N2[C@H]1[C@@H](C(=O)N1CCCCCCC1)[C@]1(C(=O)Nc3ccccc31)[C@H]2c1ccc(O)cc1`, the composite z-score in [1] stood at 2.04; in [2], 2.68; in [3] it was 1.79; in assay [5], 1.68; in assay [6] it was 1.49; in assay [7], 2. Also, the composite z-score in [8] was determined as 1.8; in assay [9] it was 2.68; in assay [10], 2. In addition, in assay [4], the z-score is -0.365 (inactive).
Take `CC(C)N1CC=CC23O[C@@H]4C=CCOC(=O)[C@@H]4[C@H]2C(=O)N(CCCCCCO)[C@@H]3C1=O` (stereo not given in full): the composite z-score in assay [1] was 1.99; in assay [2], -0.284; in assay [3], 0.143; in assay [5] it was 0.636; in [6] it was -0.826; in assay [7], -0.997. For the same molecule, the composite z-score was -0.483 in [8], -0.959 in assay [9] and 0.741 in assay [10]. Also, the z-score in assay [4] is -0.594 (inactive).
On to `CCOC(=O)C1=CC[C@@H](c2ccc(N(CC)CC)cc2)N(S(=O)(=O)c2ccc(C)cc2)[C@H]1c1ccc([N+](=O)[O-])cc1`, for which the composite z-score was 0.468 in [1]; 0.592 in assay [2]; 1.33 in assay [3]; -0.69 in assay [5]; -1.04 in assay [6]; -1.17 in assay [7]. The figures for the composite z-score in [8], in assay [9] and in [10] were -0.966, -1.59 and 1.04, respectively. Moreover, in assay [4], the z-score is -1.26 (inactive).
In the case of `CC(C)CCC[C@@H](C)[C@H]1CC[C@@]2(C)C3=C(CC[C@]12C)[C@@]1(C)CC[C@H](OC(=O)C(C)(C)C)C(C)(C)C1CC3` (stereo not given in full), the composite z-score is -0.0682 in assay [1]; -0.291 in assay [2]; -0.636 in assay [3]; 0.897 in assay [5]; 0.465 in assay [6]; 0.837 in [7]. The figures for the composite z-score in assay [8], in assay [9] and in [10] were 0.619, 0.683 and -0.312, respectively. For the same molecule, the z-score in assay [4] was -2.09 (inactive).
On to `CN(C)C(=O)[C@]1(Cc2ccccc2N=[N+]=[N-])N=C(c2ccc(OCCCO)cc2)O[C@@H]1c1ccccc1CN=[N+]=[N-]`, for which the composite z-score is 0.43 in [1]; 0.189 in assay [2]; 0.279 in assay [3]; 1.38 in assay [5]; 1.32 in assay [6]; 0.243 in [7]. Also, the composite z-score turned out to be 1.3 in assay [8], 0.825 in [9] and 0.764 in assay [10]. In assay [4], the z-score was -0.891 (inactive).
As for `COc1cccc(C)c1NC(=O)O[C@H]1[C@H](OC(=O)Nc2ccccc2)[C@H](OC(=O)Nc2ccccc2)[C@@H](OC)O[C@@H]1CO`, the composite z-score in assay [1] is 1.1; in [2], 0.245; in assay [3] it was 0.708; in [5] it was 0.96; in [6], 0.0861; in [7], -0.0372. The composite z-score in assay [8] was 0.367; in [9], -0.294; in [10], 0.179. The z-score in assay [4] is 0.419 (inactive).
For the molecule `OCc1ccc(-c2cc[n+](Cc3cccc(OC(F)(F)F)c3)cc2)cc1`, the composite z-score in [1] was determined as 0.802; in assay [2], 0.44; in assay [3] it was 0.854; in assay [5] it was 0.981; in assay [6], 0.869; in [7] it was 1.33. In addition, the values for the composite z-score in [8], in [9] and in assay [10] were 1.48, 1.56 and 1.93, respectively. The z-score in [4] is 1.36 (inactive).
Consider `CN(C)CCCCCCNC(=O)[C@@H]1C[C@@H]2C(=O)NCC(=O)N2[C@@H]1c1ccc(O)cc1`, for which the composite z-score in assay [1] is 1.25; in assay [2], -0.0528; in [3], -0.29; in [5] it was 1.4; in assay [6], 1.36; in assay [7] it was 0.59. Besides, the values for the composite z-score in assay [8], in assay [9] and in [10] were 1.46, 1.19 and 0.678, respectively. In addition, the z-score in assay [4] is -0.326 (inactive).
Consider `[N-]=[N+]=Nc1ccccc1[C@H]1OC(c2ccc(OCCCO)cc2)=N[C@@]1(Cc1ccccc1)C(=O)NCc1ccccc1`, for which the composite z-score is 0.427 in assay [1]; 0.243 in [2]; 0.712 in assay [3]; 0.776 in assay [5]; 1.12 in assay [6]; -0.0565 in [7]. Further, the composite z-score in assay [8] is 0.643; in assay [9] it was 0.865; in assay [10], 0.774. Also, the z-score in assay [4] is -1.72 (inactive).

The values above are taken from PubChem BioAssay.
